Our source for the outcome values is PubChem BioAssay (EPA / NIEHS).

Molecules are shown by their SMILES. Records with an inconclusive call do not appear. Activity calls are given as the source filed them. How the source made its calls: active means hit-call score of the fitted dose curve at least 0.9, where 1 is the maximum; inconclusive means response in the unintended direction; inactive means score below 0.9.

The nature of the test: CCTE_Shafer_MEA_acute_LDH: CCTE's Lactate Dehydrogenase Assay for Cytotoxicity in the Neural Acute Assay, Shafer Lab (AID 2284086).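 Further: active means LDH release rises above DMSO vehicle level.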 How it is done:
CCTE_Shafer_MEA_acute assay is conducted using Axion Biosystems 48 well microelectrode array (MEA) plates and Maestro recording system. Each well of the MEA plate contains a grid of 16 microelectrodes embedded in the culture surface. Electrically active cells, such as neurons, can be cultured over the electrodes, and electrical activity in these cells can be recorded extracellularly. The spontaneous firing of neurons is captured from each electrode on a microsecond timescale providing both temporally and spatially precise data. […] The CCTE_Shafer_MEA_acute assay uses primary cultures of rat cortical neurons. As these cultures mature over time, neural networks develop functional activity and form cohesive networks in which electrical activity can be highly coordinated. Baseline 40-minute recordings are made on days post-plating 13 or 15, followed by a secondary 40-minute recording after chemical exposure.CCTE_Shafer_MEA_acute_LDH is a component of the CCTE_Shafer_MEA_acute assay. It measures the lactate dehydrogenase enzyme activity using spectrophotometry.Data from the assay component CCTE_Shafer_MEA_acute_LDH was analyzed into 1 assay endpoint. This assay endpoint, CCTE_Shafer_MEA_acute_LDH, was analyzed in the positive analysis fitting direction relative to DMSO as the negative control and baseline of activity. Using a type of viability reporter, gain-of-signal activity can be used to understand cell viability.
Immediately following the 40 min recording in the presence of compounds, 50 uL of media was removed from each well and transferred to a sterile 96-well plate. This was used to determine LDH released from cells during compound exposure using a kit from Promega where absorbance was determined in a Molecular Devices VersaMax plate reader at 490 nm.
On to `CS/C(C)=N/OC(=O)N(C)SN(C)C(=O)O/N=C(\C)SC`, for which the outcome was inactive.

Take `CC(Oc1ccc(Cl)cc1Cl)C(=O)O` (configuration not stated): the outcome was inactive.

For `C=CCC1=C(C)[C@@H](OC(=O)[C@@H]2[C@@H](C=C(C)C)C2(C)C)CC1=O`, the compound was classed as inactive.

For `Fc1ccc(Oc2ccnc3cc(Cl)cc(Cl)c23)cc1`, the result was inactive.

As to `C#CCOS(=O)OC1CCCCC1Oc1ccc(C(C)(C)C)cc1` (configuration not stated), the compound was classed as inactive.

As for `N#Cc1nn(-c2c(Cl)cc(C(F)(F)F)cc2Cl)c(N)c1S(=O)C(F)(F)F` (configuration not stated), the compound was classed as inactive.

Take `CCCCNC(=O)OCC#CI`: the outcome was inactive.

As to `O=C(O)c1nc(Cl)ccc1Cl`, the result was inactive.

With `COP(=S)(OC)Oc1nc(Cl)c(Cl)cc1Cl`, the result was inactive.

For `CO/C=C(/C(=O)OC)c1ccccc1Oc1cc(Oc2ccccc2C#N)ncn1`, the result was inactive.

As for `COC(=O)C(C)Oc1ccc(Oc2ccc(Cl)cc2Cl)cc1` (configuration not stated), the outcome was inactive.

On to `CC1COC(Cn2cncn2)(c2ccc(Oc3ccc(Cl)cc3)cc2Cl)O1` (configuration not stated), for which the result was inactive.

As to `COP(N)(=O)SC` (configuration not stated), the compound was called inactive.

For `N#CC(CCc1ccc(Cl)cc1)(Cn1cncn1)c1ccccc1` (configuration not stated), the outcome was inactive.

As for `C=CCC1=C(C)C(OC(=O)C2C(C=C(C)C)C2(C)C)CC1=O` (configuration not stated), the compound was called inactive.

Turning to `COC(=O)N(OC)c1ccccc1COc1ccn(-c2ccc(Cl)cc2)n1`, the result was inactive.

Consider `CC(C)(C)c1ccc(CSc2cnn(C(C)(C)C)c(=O)c2Cl)cc1`, for which the compound was classed as inactive.

Take `CCCN(CCC)c1c([N+](=O)[O-])cc(S(N)(=O)=O)cc1[N+](=O)[O-]`: the call was inactive.

`CCOP(=S)(OCC)SCn1c(=O)oc2cc(Cl)ccc21`: the compound was classed as inactive.

Take `CCCC1COC(Cn2cncn2)(c2ccc(Cl)cc2Cl)O1` (configuration not stated): the call was inactive.

`Cc1ccc(-c2c(Cl)nc(C#N)n2S(=O)(=O)N(C)C)cc1`: the outcome was inactive.

Regarding `CC(C)Oc1cc(-n2nc(C(C)(C)C)oc2=O)c(Cl)cc1Cl`, the compound was called inactive.
